Screens as filed in PubChem.
mcGAS lum: inhibitors of mouse cGAS | Q8C6L5 | recombinant cGAS, Kinase-Glo ATP depletion luminescence | inhibition, % at 12.5 µM | 0.15% of 160,000 active;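 further: 0% = negative control wells and 100% = reference inhibitor with no enzyme activity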
Target sequence (Q8C6L5 whole entry, looked up): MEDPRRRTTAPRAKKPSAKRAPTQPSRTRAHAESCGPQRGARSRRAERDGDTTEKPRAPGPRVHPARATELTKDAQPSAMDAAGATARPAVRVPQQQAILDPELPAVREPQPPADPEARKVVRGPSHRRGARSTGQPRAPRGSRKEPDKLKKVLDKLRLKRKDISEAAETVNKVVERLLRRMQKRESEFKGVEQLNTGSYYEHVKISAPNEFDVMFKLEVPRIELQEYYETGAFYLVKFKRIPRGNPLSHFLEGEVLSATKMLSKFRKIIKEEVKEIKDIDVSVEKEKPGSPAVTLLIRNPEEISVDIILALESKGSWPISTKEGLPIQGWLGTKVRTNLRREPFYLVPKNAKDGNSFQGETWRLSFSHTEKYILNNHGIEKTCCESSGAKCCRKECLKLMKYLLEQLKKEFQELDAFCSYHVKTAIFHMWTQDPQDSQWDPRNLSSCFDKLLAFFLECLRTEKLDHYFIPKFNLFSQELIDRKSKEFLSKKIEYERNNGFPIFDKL
hcGAS lum: human cGAS inhibition; inhibition, % at 12.5 µM; AID 1259398; recombinant h-cGAS, ATP depletion, Kinase-Glo luminescence; Q8N884; 0.081% of 290,000 active;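 further: 0% = vehicle reaction and 100% = reaction without DNA for no activity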
NPYLR7 ag: mosquito NPYLR7 agonism | HEK293T NPYLR7/Galpha15, GCaMP6s calcium fluorescence | activation, % at 10 µM | 0.15% of 270,000 active; in the data active means activation above about 40%;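 further: 0% = vehicle and 100% = reference agonist at the receptor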
Active calls of the source: *. The list is not random: actives were taken first. Their share in the collection is about 0.28%. Unless noted, no stated cut-off is given here; in the data, active means inhibition above about 40%; inactive means the rest.

Results for CCCS(=O)(=O)N1CCN=C1SCc1ccccc1C ?
mcGAS lum: -10; hcGAS lum: -13; NPYLR7 ag: 44*

Results for CC(C)N(Cc1nccn1C)C(=O)c1cn(CC2CCCCC2)nn1 ?
hcGAS lum: -10; NPYLR7 ag: 21

How did CN1C=CC(=C/C=C2/C=Nc3ccccc32)C=C1 do in these assays?
mcGAS lum: -2; hcGAS lum: 1; NPYLR7 ag: 54*

What do the screens show for `CCOC(=O)c1ccc(N=c2oc3ccccc3cc2-c2nc3ccccc3[nH]2)cc1`?
mcGAS lum: -5; hcGAS lum: -4; NPYLR7 ag: 0

What do the screens show for `COc1ccccc1Oc1nc2ccccn2c(=O)c1/C=C(\C#N)c1nc2ccccc2s1`?
mcGAS lum: -5; hcGAS lum: -9; NPYLR7 ag: 65*

Results for Cc1csc(N2C(=N)SC(c3ccccc3)C2=O)n1 (stereo unspecified) ?
mcGAS lum: -1; hcGAS lum: -3; NPYLR7 ag: 1

How did CCOc1cc2c(C#N)c(N(CC(C)C)CC(C)C)nc(N)c2c(N)n1 do in these assays?
hcGAS lum: -7; NPYLR7 ag: 12

How did Cc1ccc(-c2ccc(/C=N\Nc3nc4nonc4nc3Nc3ccc(Br)cc3)o2)cc1Cl do in these assays?
mcGAS lum: 84*; hcGAS lum: 3; NPYLR7 ag: -2

What do the screens show for `Cc1ccc(NC(=O)Cn2c(-c3nnc(C)o3)cc3ccccc32)c(C)c1`?
mcGAS lum: -6; hcGAS lum: -8; NPYLR7 ag: 12

What do the screens show for `O=[N+]([O-])c1c[n+]([O-])n(-c2cccc(Cl)c2)n1`?
mcGAS lum: -1; hcGAS lum: 3; NPYLR7 ag: 74*

How did C=CCNc1ccc2c3c(cccc13)C(=O)N(c1ccccc1)C2=O do in these assays?
mcGAS lum: -5; hcGAS lum: -7; NPYLR7 ag: 99*

Results for O=c1oc(-c2ccccc2O)nc2ccccc12 ?
hcGAS lum: 55*; NPYLR7 ag: 3

Results for Cc1cc(O)c(CN2CCN(CCO)CC2)c2c1C(=O)/C(=C/c1cccc(Br)c1)O2 ?
mcGAS lum: 6; hcGAS lum: -7; NPYLR7 ag: 25

Results for CCOc1cc(C=C(C#N)C(=O)OC(C)C)cc(Cl)c1O ?
hcGAS lum: -7; NPYLR7 ag: 14

Results for COc1ccc(-c2ccc(=O)n(Cc3cc(C)ccc3C)n2)cc1OC ?
hcGAS lum: -6; NPYLR7 ag: 8

What do the screens show for `CCN1CCc2c(sc(NC(=O)c3ccc(C(C)=O)cc3)c2-c2nc3ccccc3s2)C1`?
mcGAS lum: 2; hcGAS lum: 7; NPYLR7 ag: 20

Results for COc1cc(C2Nc3ccccc3-c3nnc(SC)nc3O2)cc(Br)c1OC (stereo unspecified) ?
mcGAS lum: -3; hcGAS lum: -9; NPYLR7 ag: -1

What do the screens show for `Cn1c(C(C#N)=Cc2ccsc2)nc2ccccc21`?
mcGAS lum: -1; hcGAS lum: 3; NPYLR7 ag: -1

How did CC(OC(=O)c1ccc(-n2cccc2)cc1)C(=O)N(C)c1ccccc1 (stereo unspecified) do in these assays?
hcGAS lum: -10; NPYLR7 ag: 11

How did Cc1ccccc1-n1nc(C)c(-c2ccccc2)c1NC(=O)CN(CC(C)C)S(=O)(=O)c1ccc([N+](=O)[O-])cc1 do in these assays?
mcGAS lum: -5; hcGAS lum: -7; NPYLR7 ag: -1

How did N#CC(=CC1C(=O)N(c2c(Cl)cccc2Cl)c2ccccc21)C(N)=NCc1ccccc1 (stereo unspecified) do in these assays?
hcGAS lum: -4; NPYLR7 ag: -11

What do the screens show for `O=C1NC(=S)SC1=Cc1cccc(C(F)(F)F)c1`?
mcGAS lum: 82*; hcGAS lum: 31; NPYLR7 ag: 1

How did O=C1NC(=S)SC1=Cc1ccc(F)cc1 do in these assays?
mcGAS lum: 38; hcGAS lum: 15; NPYLR7 ag: 2

How did O=[Si]=O do in these assays?
mcGAS lum: 42*; hcGAS lum: -9; NPYLR7 ag: -3

How did COc1ccc(CN(C)CN2N=C(c3ccc(F)cc3)CCC2=O)cc1 do in these assays?
hcGAS lum: 18; NPYLR7 ag: 2

How did O=C(O)c1cc2c(ccc3ccccc32)oc1=O do in these assays?
mcGAS lum: 42*; hcGAS lum: 16; NPYLR7 ag: -6

How did CC(C)N1CCc2c(sc(NC(=O)CN3C(=O)CCC3=O)c2-c2nc3ccccc3s2)C1 do in these assays?
mcGAS lum: 51*; hcGAS lum: 56*; NPYLR7 ag: 33

Results for O=C(OCc1ccccc1)N1CCN(c2c3c(nc4ncnn24)CCC3)CC1 ?
mcGAS lum: -5; hcGAS lum: 1; NPYLR7 ag: 21

What do the screens show for `Cc1csc(N2C(=N)SCC2=O)n1`?
mcGAS lum: 5; hcGAS lum: 42*; NPYLR7 ag: 8

How did CC1(C)C2CC[C@@]1(CS(=O)(=O)N1CCC[C@@H]1C(=O)NC1CCCC[C@H]1NC(=O)c1ccc(F)cc1)C(=O)C2 (stereo partly specified) do in these assays?
mcGAS lum: -3; hcGAS lum: -2; NPYLR7 ag: 16

What do the screens show for `O=C1C2C3C=CC(CC3)C2C(=O)N1/N=C\c1cc2c(cc1Br)OCO2` (stereo unspecified)?
mcGAS lum: -3; hcGAS lum: 0; NPYLR7 ag: 4

Results for CCCn1c(C)c(C)n2c3c(=O)n(CC)c(=O)n(C)c3nc12 ?
hcGAS lum: -8; NPYLR7 ag: 14

Results for CC(C)(C)c1ccc(/C=N\Nc2ccc3c(Cl)cc(Cl)c(O)c3n2)cc1 ?
mcGAS lum: -2; hcGAS lum: -2; NPYLR7 ag: -5

How did N#CC(=Cc1ccc(C=C(C#N)c2nnc3n2CCCCC3)cc1)c1nnc2n1CCCCC2 do in these assays?
hcGAS lum: -3; NPYLR7 ag: 2

How did COc1ccc(-c2cc3c(cn2)nc(NCc2ccccc2)n3C)c(C)c1 do in these assays?
mcGAS lum: -5; hcGAS lum: -2; NPYLR7 ag: -2

Results for O=C1c2ccccc2-c2nn(CN3CCN(c4ccccc4)CC3)c3cccc1c23 ?
mcGAS lum: 4; hcGAS lum: 14; NPYLR7 ag: 88*

How did COc1ccc(OCC(O)CN(CCC(C)C)Cc2cccc(OC)c2)cc1 (stereo unspecified) do in these assays?
mcGAS lum: 79*; hcGAS lum: -1; NPYLR7 ag: 25

What do the screens show for `NC(=O)c1c(SCc2ccccc2)sc2c(O)cc(=O)[nH]c12`?
mcGAS lum: -6; hcGAS lum: -8; NPYLR7 ag: 10

What do the screens show for `CCn1c(SCCOC)nnc1-c1cn(C)nc1OC`?
mcGAS lum: -9; hcGAS lum: -7; NPYLR7 ag: 11

Results for CC(=O)NCCc1nc2ccccc2n1Cc1cccc2ccccc12 ?
mcGAS lum: -7; hcGAS lum: -4; NPYLR7 ag: 0

Results for COC(=O)c1c(C)c(C(=O)C(C)N(Cc2ccco2)C(=O)c2cccc(C(F)(F)F)c2)c(C)n1C (stereo unspecified) ?
mcGAS lum: -5; hcGAS lum: -7; NPYLR7 ag: -8
